Assay outcomes (PubChem BioAssay)
GLP1R inv ag: qHTS of GLP-1 Receptor Inverse Agonists (Inhibition Mode); HEK293 GLP-1R CRE-luciferase, luminescence, 24 h; GLP-1R form is constitutively active; actives 1.6% (n = 410,000); Potency, µM (series often up to 38.3 µM), inactives show at the highest dose activity change, negative = inhibition, most hits filed as inhibitors; AID 624417, 2012; further: potency means the concentration at half of the fitted maximal effect; on the % scale 0 is the no-effect control and ±100 the full control effect; nearly all actives have a fitted effect of over 55% in size
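qHTS in 1536-well format: reporter HEK293 cells expressing constitutive GLP-1R activity in DMEM + 10% Nu serum, 24 hr with compounds at 37 deg C, luminescence read after 12 min with detection reagent.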
TRHR ag: qHTS for Small Molecule Agonists and Allosteric Enhancers of Human TRH Receptor: Primary Screen for Agonists. TRHR cells, calcium flux fluo-8, FDSS agonist mode. activation, % at 2 µM. Thyrotropin-releasing hormone receptor (Homo sapiens), P34981. actives 0.18% (n = 360,000); in the data active means activation above about 30%; further: 0% is about no effect
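TRHR-expressing cells, plated overnight in medium with 10% serum, were loaded with fluo-8 calcium dye at room temperature. After a 10 s baseline, library compound was pin-added and calcium release was recorded kinetically (ex 480/em 530) as agonist response.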
GLP-1R agonist: qHTS of GLP-1 Receptor Agonists; Potency, µM (series often up to 45.6 µM), for the others: at the highest dose activation, hits mostly activators; actives 0.007% (n = 380,000); Glucagon-like peptide 1 receptor (Homo sapiens), P43220; HEK293 GLP-1R CRE-luciferase, luminescence, 4-6 h; cells express a hypersensitive GLP-1R form; further: potency means the concentration at half of the fitted maximal effect; % of control where 0% means no effect
TRHR enhancer: qHTS for Small Molecule Agonists and Allosteric Enhancers of Human TRH Receptor: Primary Screen for Enhancers; Thyrotropin-releasing hormone receptor (Homo sapiens), P34981; TRHR cells, fluo-8 calcium fluorescence, EC20 TRH enhancement; enhancement, % at 2 µM; actives 0.66% (n = 360,000); AID 493056, 2011; in the data active means enhancement above about 30%; further: 0% is about no effect
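Enhancer read-out: after compound pinning and an initial kinetic agonist-mode read, an EC20 of TRH (10 nM final) was injected and fluo-8 calcium signal (Ex 480/Em 530) followed at 1 s/cycle for 100 cycles in TRHR-expressing cells.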
HEK293 tox: qHTS of GLP-1 Receptor Inverse Agonists: Cytotox Screen. HEK293 cAMP-luciferase reporter cells, luminescence, 24 h. Potency, µM (doses to about 38.3 µM), for the others: at the top dose activity change, negative = inhibition, actives largely listed as inhibitors. actives 0.13% (n = 410,000). AID 624418, 2012;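 further: loss of luciferase light is scored as toxicity; potency means the concentration at half of the fitted maximal effect; on the % scale 0 is the no-effect control and ±100 the full control effect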
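Step one: seed cells (200 cells/uL, DMEM with 10% Nu serum, 1% pen-strep). Step two: 12-hour incubation at 37 deg C. Step three: pin 23 nL compound, incubate 24 hr. Step four: add luciferase reagent, read luminescence 12 min later.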
PTHR1 agonist: qHTS for PTHR1 Agonists: Primary Screen | Parathyroid hormone/parathyroid hormone-related peptide receptor (Homo sapiens), Q03431 | HEK293 GP2 PTHR1 cells, GloSensor cAMP luminescence, 1 h | Potency, µM (highest dose often 115 µM), for inactives: at the top dose activation, actives largely listed as activators | actives 0.075% (n = 410,000) | AID 743266, 2014; further: potency means the concentration at half of the fitted maximal effect; nearly all actives have a fitted effect of over 55% in size
Target sequence (Q03431 whole entry, looked up): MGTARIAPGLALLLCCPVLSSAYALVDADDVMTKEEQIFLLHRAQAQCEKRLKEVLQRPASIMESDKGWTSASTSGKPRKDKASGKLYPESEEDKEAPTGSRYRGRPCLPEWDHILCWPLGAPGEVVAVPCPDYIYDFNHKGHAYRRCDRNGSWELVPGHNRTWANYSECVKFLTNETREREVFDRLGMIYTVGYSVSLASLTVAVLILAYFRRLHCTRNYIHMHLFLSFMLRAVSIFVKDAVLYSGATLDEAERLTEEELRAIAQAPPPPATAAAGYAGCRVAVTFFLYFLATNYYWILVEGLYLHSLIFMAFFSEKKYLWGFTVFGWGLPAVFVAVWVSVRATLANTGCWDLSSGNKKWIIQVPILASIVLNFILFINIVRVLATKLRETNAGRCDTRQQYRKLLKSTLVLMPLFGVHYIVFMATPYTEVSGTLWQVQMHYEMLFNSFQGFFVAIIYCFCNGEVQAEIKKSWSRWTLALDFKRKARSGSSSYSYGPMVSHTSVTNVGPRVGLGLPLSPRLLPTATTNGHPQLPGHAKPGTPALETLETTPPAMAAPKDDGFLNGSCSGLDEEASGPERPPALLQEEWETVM
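HEK-293-derived GP2 cells expressing PTHR1 and a GloSensor cAMP reporter, 3,000/well, plated overnight, given luciferin plus IBMX (each 0.5 mM as added) for 1 h at 37 °C, then compound for 1 h at 37 °C. Luminescence was read after 15 min at room temperature.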
Numbers without * were called inactive; i = inactive; u = inconclusive; x = not tested or not shown; [ ] = dose if it differs, or a comment. A selection: hits, their analogues and other compounds. The true share with any hit is near 2.4%. Unless noted, the call rests on the fitted dose curve; in most records, active means well fitted curve in the direction sought with a large enough effect; inconclusive means small, poorly fitted or top-dose-only effect, or another doubt; inactive means no such curve, though single readings can be large; an effect the other way counts as inactive or inconclusive.

SMILES | GLP1R inv ag | TRHR ag | GLP-1R agonist | TRHR enhancer | HEK293 tox | PTHR1 agonist
COc1ccc(C(=O)NCCN(C)C)c2nc3ccccc3cc12 | u | x | -23.2% | x | u | i
CCCNC(=O)c1cc2n(n1)CCCN(Cc1ccc(F)cc1)C2=O | 10.2% | -0.1 | x | 1.0 | -6.4% | i
O=C(CNC1CCCCCC1)Nc1ccc(S(=O)(=O)NC2CC2)cc1 | -0.1% | -0.5 | 1.0% | -2.1 | -8.2% | i
CC1CCCCN1CCNC(=O)C1CCN(S(=O)(=O)c2cccc3cccnc23)CC1 (stereo not given) | 8.8% | 0.2 | -2.3% | 31.4* | 9.2% | u
O=C(CCC(=O)Nc1ccccc1)N/N=C/c1ccco1 | -8.9% | -0.3 | 3.4% | 38.0* | 8.9% | i
Cc1cc(C)c2nc(-c3cccc(Cl)c3)c(C)c(C(=O)N3CCOCC3)c2c1 | -14.6% | 0.2 | -4.0% | 32.7* | -1.2% | -46.6%
COc1ccccc1N1CCN(Cc2nc(-c3ccc(F)cc3)oc2C)CC1 | u | 2.1 | 6.7% | -7.2 | -3.2% | -29.7%
Cc1cc(C)c(Cn2c3ccccc3c3cnn(CC(=O)NCc4ccc(Cl)cc4)c(=O)c32)c(C)c1 | -14.6% | 0.4 | x | 12.8 | -4.6% | -9.9%
CCOc1ncccc1C(=O)OCC(=O)NCCc1ccccc1 | 5.1% | 0.0 | 23.7% | 30.9* | 0.8% | -12.3%[57.5 µM]
COc1ccc(C2=NOC(C(=O)O)C2)cc1 (stereo not given) | 0.8% | 0.3 | 1.8% | 2.7 | -13.3% | 14.2%[57.5 µM]
O=S(Cc1cc(Oc2ccccc2)nc(-c2ccccc2)n1)c1ccccc1 (stereo not given) | 10µM* | 0.2 | 12.4% | 11.0 | 13.3% | -8.2%
Cc1nc(C(=O)N2CCc3c([nH]c4ccccc34)C2c2cc(F)ccc2F)cs1 (stereo not given) | 11.2µM* | -0.1 | u | -8.5 | 3.9% | i
O=C(O)CCn1cc(/C=C\C(=O)c2ccc(Cl)cc2)c(-c2cccc(Br)c2)n1 | 12.6µM* | 0.2 | -0.8% | 1.8 | 3.9% | -28.2%
CCCCN(CCCC)S(=O)(=O)c1ccc(C(=O)Nc2sc3c(c2C(N)=O)CCN(CC)C3)cc1 | -19.3% | 17.2 | -6.9% | 27.7 | 2.2% | -13.4%
CCC(C)(C)NC(=O)C(c1ccc(F)cc1)N(Cc1ccc(OC)cc1)C(=O)c1cnccn1 (stereo not given) | -7.7%[7.66 µM] | -1.6 | 9.8% | 6.1 | -0.1%[7.66 µM] | i
CN(CC(=O)NC(=O)NCc1ccccc1)Cc1cccc(Cl)c1Cl | 10µM* | -0.6 | 0.0% | 1.0 | -23.5% | i
Cc1cc(C)c2ccc(N)nc2c1O | 12.6µM* | 0.6 | -21.6% | -2.0 | u | i
CN(c1ccccc1)c1ccc(/C=C(/CCC(=O)O)c2nc3ccccc3s2)cc1[N+](=O)[O-] | 11.2µM* | x | 5.0% | x | -27.1% | -18.7%
Cc1ccc(-c2nc3ccccc3c(=O)n2Cc2ccccc2)cc1 | 3.55µM* | 0.0 | 16.5% | -2.2 | -8.3% | i
Cn1c(=O)c2c(-c3ccccc3)n(-c3ccccc3F)cc2n(C)c1=O | 17.0% | x | 12.8% | x | 0.1% | -18.3%
COc1ccc2cc(Br)ccc2c1CC(=O)NCC1CCCO1 (stereo not given) | -23.7% | -0.7 | 3.0% | -1.0 | 6.8% | -60.4%
CC(C)NC(=O)c1onc(CSc2ccccc2)c1C(=O)O | -1.3% | 1.3 | 1.5% | 31.0* | -0.4% | -3.9%
Cc1cc(=O)[nH]c(SCC(=O)N2CCN(c3ccccc3)CC2)n1 | 6.5% | 0.0 | x | -1.0 | 4.9% | -24.1%
O=C1Nc2ccccc2/C1=C/c1ccccc1Cl | u | 0.4 | 9.6% | -2.5 | u | -26.3%
COc1ccc(N2C(=O)CC(Sc3nc(C)cc(C)n3)C2=O)cc1OC (stereo not given) | 1.6% | 0.6 | 11.5% | -4.5 | 2.9% | -52.7%
SMILES | GLP1R inv ag | TRHR ag | GLP-1R agonist | TRHR enhancer | HEK293 tox | PTHR1 agonist
Cc1c(C(=O)Oc2cc(N)n(S(C)(=O)=O)n2)cccc1[N+](=O)[O-] | -0.7% | 0.3 | 1.0% | 1.2 | 2.5% | -3.0%
O=Cc1ccc(Oc2cc(-c3ccccc3)nc(-c3ccccc3)n2)cc1 | -5.2% | 0.1 | -2.5% | -6.1 | -5.9% | i
CCOC(=O)c1cnc(-n2nc(C)cc2C)nc1NC(C)c1ccccc1 (stereo not given) | 2.51µM* | 2.7 | -2.7% | -6.2 | u | i
CCOC(=O)c1cnc(-n2nc(C)cc2C)nc1NCCO | -2.6% | 0.4 | -4.3% | -9.0 | -3.3% | 20.2%[57.5 µM]
COc1ccc(C(=O)NC(c2ccccc2Cl)c2cc(Cl)c3cccnc3c2O)cc1 (stereo not given) | 1.78µM* | 5.6 | x | -0.8 | -8.2% | i
CNC(=S)N(Cc1ccc(OC)cc1)C1CC(=O)N(c2ccc(Cl)cc2)C1=O (stereo not given) | 11.2µM* | 0.0 | -2.3% | 7.0 | -16.2% | -40.0%
Cc1cccc(C)c1OCc1cc(C(=O)NCC2CCCCC2)no1 | 5.6% | 0.5 | 3.5% | -3.8 | 12.8% | i
CCN1CCc2c(sc(NC(=O)c3ccc(S(=O)(=O)N(CC)c4ccccc4)cc3)c2C(N)=O)C1 | u | 74.0* | 2.9% | 14.7 | -15.9% | -76.6%
CCCNc1c(NS(=O)(=O)c2ccc(C3CCCCC3)cc2)c(=O)oc2ccccc12 | 19.4% | 0.7 | 2.2% | -0.1 | -1.0% | -24.4%
CCCCOc1ccc(C(=O)NCCS(=O)(=O)N2CCN(c3ccccc3OC)CC2)cc1 | 10µM* | -0.9 | x | -2.5 | 0.7% | -95.1%
COCCCNC(=O)c1cccc2c(-c3ccc(OC)cc3C)coc12 | u | x | -0.2% | x | -9.5% | -59.0%
O=C(NCc1ccccc1)C1=C[C@@H](c2csc3ccccc23)C[C@@H](OCc2ccc(CO)cc2)O1 | 8.91µM* | 0.7 | -0.7% | 3.7 | -6.0% | -19.6%
NC(=O)c1c(NC(=O)c2ccccc2)sc2c1CCN(Cc1ccccc1)C2 | -7.2% | 52.6* | 2.8% | 0.0 | 5.9% | -20.6%
CCOC(=O)c1cccc(Nc2c3c(nc4ccccc24)CCC3)c1 | u | 0.3 | x | 1.6 | 10µM* | -17.9%
